A selection: hits, their analogues and other compounds. The true share with any hit is near 2.4%.
POLK inh: DNA polymerase kappa (human) inhibition | Potency, µM (highest dose often 107 µM), without a hit: at the highest dose activity, negative = inhibition, hits mostly inhibitors | Q9UBT6 | 400,000 compounds, 0.53% hits | purified Pol kappa, fluorescent DNA synthesis assay, 10 min | AID 588579; note: % is set by controls: 0 for no effect and ±100 for the full control effect
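First, compounds were pin-transferred onto 10 nM Pol kappa. After 15 min at room temperature, substrate was added to 50 nM final. Fluorescence was then measured kinetically at 0 and 10 min.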
Pol iota inh: blocks human DNA polymerase iota activity | Q9UNA4 | Pol iota fluorescent replication assay, 10 min | Potency, µM (series often up to 115 µM), without a hit: at the top dose activity, negative = inhibition, most hits filed as inhibitors | 390,000 compounds, 1% hits | AID 588590
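Pol iota at 10 nM preincubated 15 min with compounds at room temperature; reaction started with fluorescent substrate, 50 nM final. Fluorescence read kinetically at 0 and 10 min; buffer-only wells as negative control.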
FEN1 inhibitor: blocks human flap endonuclease 1 | Recombinant FEN1 flap cleavage, fluorescence, 15 min | 390,000 compounds, 0.35% hits | P39748 | Potency, µM (doses to about 114 µM), for the others: at the top dose activity change, negative = inhibition, usual class: inhibitors | AID 588795; note: % is set by controls: 0 for no effect and ±100 for the full control effect; nearly all actives have a fitted effect of over 65% in size
Target sequence (P39748 whole entry, looked up): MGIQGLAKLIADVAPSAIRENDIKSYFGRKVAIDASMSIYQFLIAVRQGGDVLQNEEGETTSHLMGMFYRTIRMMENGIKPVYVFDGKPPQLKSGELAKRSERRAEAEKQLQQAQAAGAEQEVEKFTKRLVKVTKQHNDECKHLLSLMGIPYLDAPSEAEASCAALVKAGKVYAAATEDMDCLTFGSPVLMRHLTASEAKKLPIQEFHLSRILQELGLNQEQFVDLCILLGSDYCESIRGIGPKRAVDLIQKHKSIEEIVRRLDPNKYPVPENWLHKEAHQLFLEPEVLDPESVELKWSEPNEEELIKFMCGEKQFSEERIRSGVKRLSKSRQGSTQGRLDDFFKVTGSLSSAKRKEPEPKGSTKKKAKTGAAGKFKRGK
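With each library titrated from low to high concentration, compounds met 10 nM FEN1 for 15 min at room temperature before 50 nM substrate was added; readings at 0 and 15 min fed four-parameter Hill curve fits.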
Pol beta inh: inhibitors of human DNA polymerase beta. P06746. Pol beta primer extension/strand displacement, fluorescence kinetic. Potency, µM (doses to about 114 µM), for inactives: top-dose activity change, negative = inhibition, actives largely listed as inhibitors. 340,000 compounds, 1.3% hits; note: % is set by controls: 0 for no effect and ±100 for the full control effect
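Pol beta (10 nM) was preincubated with compound for 15 min at room temperature. The reaction was then started with 50 nM substrate and read immediately and after a further 10 min at room temperature.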
POLH inh: blocks human DNA polymerase eta activity; Q9Y253; recombinant Pol eta, fluorescent DNA replication assay; Potency, µM (titrated, usually from 114 µM), without a hit: top-dose activity change, negative = inhibition, usual class: inhibitors; 390,000 compounds, 1.2% hits; note: % is set by controls: 0 for no effect and ±100 for the full control effect
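Pol eta at 10 nM preincubated with compounds 15 min at room temperature; reaction started with fluorescent substrate (50 nM final) and read kinetically at 0 and 10 min.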
WRN helicase inh: inhibitors of human WRN helicase. Q14191. WRN helicase unwinding, fluorescent forked duplex, kinetic. Potency, µM (doses to about 114 µM), without a hit: top-dose activity change, negative = inhibition, actives largely listed as inhibitors. 360,000 compounds, 0.46% hits; note: % is set by controls: 0 for no effect and ±100 for the full control effect; nearly all actives have a fitted effect of over 55% in size
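Enzyme (20 nM final) and test compound sit together 15 min at room temperature before substrate addition. Substrate is a single-forked duplex oligonucleotide (100 nM) labelled with fluorophore and quencher, with 2 mM ATP; helicase unwinding raises red fluorescence, read kinetically.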
Numbers without * were called inactive; ? = inconclusive; . = not tested or not shown; [ ] = another dose, or the depositor's remark. Calls come from the whole dose curve; as a rule, active = well fitted curve in the direction sought with a large enough effect; inconclusive = small, poorly fitted or top-dose-only effect, or another doubt; inactive = no such curve, though single readings can be large; an effect the other way counts as inactive or inconclusive. Potency is the fitted concentration of half-maximal effect.

SMILES	POLK inh	Pol iota inh	FEN1 inhibitor	Pol beta inh	POLH inh	WRN helicase inh
O=C(CN(Cc1ccco1)C(=O)CNS(=O)(=O)c1ccc(Cl)cc1)NCc1ccco1	2.3%	-5.3%	2.2%	44.1%	-16.2%	-2.6%[57.1 µM]
O=C(/C=C/c1ccc(Cl)cc1)c1cccnc1	-0.8%	?	-14.0%	6.4%	-8.9%	?
COc1ccc(S(=O)(=O)N2CCN(CC(=O)c3ccc(O)c(O)c3)CC2)cc1	31.6µM*	?	-11.1%	?	?	-6.0%[11.6 µM]
CN(C)CCn1nnnc1SCC1=C(C(=O)O)N2C(=O)[C@@H](NC(=O)Cc3csc(N)n3)[C@H]2SC1	50.1µM*	14.1µM*	?	.	?	-14.6%
C/C=C\C=C/C(=O)Nc1cccc(C2=NOC3(C2)C[C@H](C(N)=O)N(C(=O)Cc2ccc([N+](=O)[O-])cc2)C3)c1 (stereo partly specified)	-10.4%	25.1µM*	-17.2%	-8.3%	-16.4%	-13.3%
COc1cc(C2Nc3cccc4cccc(c34)N2)cc(OC)c1O	-6.3%	?	-14.6%	44.7µM*	?	-11.2%[11.6 µM]
Cc1cc(C(=O)OCC(=O)Nc2sc3c(c2C#N)CCC(C)C3)c2ccccc2n1 (stereo unspecified)	?	56.2µM*	-6.8%	17.8µM*	79.4µM*	-12.9%[57.1 µM]
CN(C)/C=C1/C(=O)N(c2ccc([N+](=O)[O-])cc2)N=C1c1ccccc1	.	.	.	23.3%	.	.
Cc1ccc(C)c(NC(=O)CN(C)C(=O)c2cccc(N3C(=O)CCC3=O)c2)c1	8.5%	26.8%	-1.7%	.	-1.3%	-1.5%
COc1ccc(CCn2c(=S)[nH]c(=O)c3cccnc32)cc1OC	10.4%	12.2%	3.6%	.	.	.
Cc1ccc(CNC(=O)CSc2nc(=O)n3ccccc3n2)cc1	3.2%	29.1%	-2.9%	.	-18.4%	-8.2%
COc1c2ccc(OCC/C(C)=C/C(=O)C=C(C)C)cc2nc2occc12	-21.9%	?	10.0%	.	44.7µM*	-0.6%[11.6 µM]
O=C(C#Cc1ccccc1)c1ccc([N+](=O)[O-])cc1	2.5%	34.4%	-3.1%	16.2%	-13.9%	31.6µM*
CCCc1ccc(O)c(N=Cc2cc(Br)cc(OCC)c2O)c1	-24.0%	?	1.9%	20µM*	-11.3%	?
COc1cccc(NC(=O)Cn2nnc(C(=O)NCc3ccc4c(c3)OCO4)c2N)c1	-19.7%	50.1µM*	15.3%	-29.2%	-14.4%	6.0%[11.6 µM]
O=C1C(=C2CCCCC2)SC(=S)N1Cc1ccco1	?	?	-5.5%	25.1µM*	?	?
Cc1ccccc1NC(=O)CN1C(=O)S/C(=C\c2ccc(-c3cccc(C(=O)O)c3C)o2)C1=O	?	?	-13.0%	35.5µM*	?	-11.3%[57.1 µM]
O=C(Nc1ccc(Cl)c(Cl)c1)N1CCCCCC1	89.1µM*	?	?	47.5%	-12.8%	-2.0%[11.6 µM]
OCCCNC(=S)Nc1ccc2nccnc2c1	-8.0%	14.1µM*	39.8µM*	49.9%	1.1%	6.9%
O=C(NCCn1cc(SCc2ccccc2)c2ccccc21)c1cccs1	?	89.1µM*	89.1µM*	16.5%	-18.5%	.
Cc1noc(C)c1-c1cncnc1N(C)Cc1ccco1	9.1%[60.1 µM]	.	.	.	.	.
O=C(NN=Cc1ccc(O)c(O)c1)c1ccccc1	.	.	.	.	.	-17.7%
COc1ccc([N+](=O)[O-])cc1NC(c1nnc(-c2ccccc2)o1)c1ccccc1F (stereo unspecified)	0.0%	8.9%	7.9%	-8.5%	-12.7%	.
Cc1nc(N2N=C(c3ccc(Cl)cc3)CC2c2ccco2)sc1C(=O)N(C)C (stereo unspecified)	-5.8%	22.2%	5.4%	?	-16.2%	-6.8%
CCOc1ccc(NC(=O)Nc2ccc3c(c2)CCC3)cc1	9.6%	31.2%	-1.0%	25.1µM*	-10.8%	1.2%
SMILES	POLK inh	Pol iota inh	FEN1 inhibitor	Pol beta inh	POLH inh	WRN helicase inh
Cc1ccc(C2C(C#N)=C(N)Oc3n[nH]c(-c4cccs4)c32)cc1 (stereo unspecified)	-6.6%	32.8%	4.4%	-0.1%	-18.0%	-11.5%
O=C(O)COc1ccc2c(c1)O/C(=C\c1cccs1)C2=O	-3.9%	48.3%	7.8%	1.2%	?	-24.8%
CCCCC(=O)Nc1sc2c(c1-c1nc3ccccc3s1)CCN(C(C)=O)C2	.	.	.	-1.5%	.	.
O=C(/C=C/c1ccccc1Cl)c1cccnc1	-0.9%	39.8µM*	-14.4%	-4.5%	0.6%	?
Cc1cc([N+](=O)[O-])c2[nH]c(C(=O)N/N=C/c3ccccc3C(=O)O)c(-c3ccccc3)c2c1	-6.6%	21.3%	?	28.2µM*	44.7µM*	?
O=C(CSc1nc2sccc2c(=O)[nH]1)N1CCN(c2ccccc2)CC1	?	?	0.5%	25.1µM*	50.1µM*	-11.3%[11.6 µM]
CCS(=O)(=O)c1ccc2oc(SCC(=O)c3ccco3)nc2c1	-11.1%	?	-6.3%	-0.4%	15.8µM*	-22.8%
COc1ccccc1CNC(=O)CSc1ncc2c(n1)-c1cc(Cl)ccc1N(Cc1ccccc1)S2(=O)=O	-12.8%	?	8.1%	-27.2%	-10.5%	.
CCCn1c(=O)c2ccccc2n2c(SCC(=O)c3ccccc3)nnc12	-13.4%	-5.3%	0.7%	-25.3%	-0.8%	-10.6%
COc1ccc(NC(=O)Cn2nnc(C(=O)NCCc3ccccc3)c2N)c(OC)c1	-7.7%	?	?	-25.1%	35.5µM*	-1.4%[11.6 µM]
Cc1ccc(C(=O)Nc2ccc(Cl)c(-c3nc4ncccc4o3)c2)c(C)c1	0.5%	34.7%	-0.9%	16.6%	-16.5%	.
C#CCOCCOCCOCCNc1nc(N2CCN(C(=O)Cn3cc(CCCN=C(N)N)nn3)CC2)nc(N2CCN(C(=O)[C@H]([C@@H](C)CC)n3cc(CCC(=O)O)nn3)CC2)n1	1.3%	89.1µM*	1.9%	-0.6%	2.5%	12.3%
CSc1ccc(/C=N/NC(=O)CN2CCN(Cc3ccccc3Cl)CC2)cc1	-5.8%	8.4%	-10.6%	0.199µM*	-9.8%	-2.4%
NS(=O)(=O)c1ccc(CCNC(=O)c2cc3ccccc3s2)cc1	?	22.4µM*	?	44.7µM*	28.2µM*	2.2%[11.6 µM]
Cc1c(C(=O)Nc2cccc(-c3nc4ccccc4s3)c2)oc2ccccc12	-7.4%	-5.9%	11.5%	2.2%	-6.0%	.
COCc1cc(C)nc(OCC(=O)N/N=C/c2ccc(-c3cccc([N+](=O)[O-])c3)o2)c1C#N	.	.	.	4.3%	.	.
COC(=O)CSc1nc2c(c(-c3ccco3)c1C#N)CCCC2	-11.4%	?	2.9%	22.4µM*	?	-28.9%
CN(C)c1cccc2c1c(NS(=O)(=O)c1cn(C)cn1)nn2C	-9.8%	39.8µM*	-3.6%	-1.6%	-24.3%	-0.2%[11.6 µM]

High-throughput results as filed in PubChem.
